From PubChem BioAssay (NCATS)
Results filed as inconclusive are left out. Activity calls are given as the source filed them. Calls follow the shape of the dose curve; as a rule, active = well fitted curve in the direction sought with a large enough effect; inconclusive = small, poorly fitted or top-dose-only effect, or another doubt; inactive = no such curve, though single readings can be large; an effect the other way counts as inactive or inconclusive.

What was measured:
[1] = qHTS of pediatric cancer cell lines to identify multiple opportunities for drug repurposing: Primary screen for RD cells (AID 1347104); also: nearly all actives have a fitted effect of over 55% in size
Procedure, shortened: (§1)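 Primary screen of approved and investigational compounds on cells in growth media at 37 degrees C, 5% CO2. MIPE set at 11-point and NPC set at 8-point dilutions; viability scored by ATP-based luminescence at 48 hours.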

[2] = qHTS of pediatric cancer cell lines to identify multiple opportunities for drug repurposing: Primary screen for MG 63 (6-TG R) cells (AID 1347105); also: nearly all actives have a fitted effect of over 50% in size
Procedure, shortened: as §1

[3] = qHTS of pediatric cancer cell lines to identify multiple opportunities for drug repurposing: Primary screen for control Hh wild type fibroblast cells (AID 1347106);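 also: series mostly up to about 46 µM; a drop in luminescence marks cytotoxicity and a rise apparent proliferation; nearly all actives have a fitted effect of over 55% in size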
Procedure, shortened: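 Viability after 48 h compound treatment at 37C, 500-1,000 cells/well, read as ATP luminescence with CellTiter-Glo. Primary screens used 11-point (MIPE, 0.78 nM-46 µM) or 8-point (NPC, 0.59 nM-46 µM) final concentrations; follow-up screens used 11-point dilutions.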

[4] = qHTS of pediatric cancer cell lines to identify multiple opportunities for drug repurposing: Primary screen for Rh30 cells (AID 1347107); also: series mostly up to about 46 µM; nearly all actives have a fitted effect of over 75% in size
Procedure, shortened: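 Cells (500-1,000/well) in growth media were settled 5 h at 37 degrees C, then given compounds for 48 h. Viability was read as CellTiter-Glo luminescence. Primary runs used MIPE at 11 points (0.78 nM-46 µM) and NPC at 8 points (0.59 nM-46 µM); follow-ups used 11 points.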

[5] = qHTS of pediatric cancer cell lines to identify multiple opportunities for drug repurposing: Primary screen for Rh41 cells (AID 1347108);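 also: series mostly up to about 46 µM; luminescence drop marks cytotoxic hits; nearly all actives have a fitted effect of over 70% in size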
Procedure, shortened: as §1

Measured: Potency

NCCc1ccc(O)cc1
inactive: [1] | [2] | [3] | [4]

CC(C)N(CCC(C(N)=O)(c1ccccc1)c1ccccn1)C(C)C (stereo not drawn)
inactive: [1] | [2] | [3] | [4]

COc1cc(CCN)cc(OC)c1OC
inactive: [1] | [2] | [3] | [4]

CCC1(CC)C(=O)C=CNC1=O
inactive: [1] | [2] | [3] | [4]

Nc1ccccc1C(=O)O
inactive: [1] | [2] | [3] | [4]

CC(=O)OCC1=C(C(=O)O)N2C(=O)[C@@H](N)[C@H]2SC1
inactive: [1] | [2] | [3] | [4]

NC1=NC(=O)C(c2ccccc2)O1 (stereo not drawn)
inactive: [1] | [2] | [3] | [4]

CC(=O)NC1CCSC1=O (stereo not drawn)
inactive: [1] | [2] | [3] | [4]

CC(C)C[C@H](CN)CC(=O)O
inactive: [1] | [2] | [3] | [4]

CNCC(=O)c1ccc(O)c(O)c1
inactive: [1] | [2] | [3] | [4]

COC1CC(=C(c2cccs2)c2cccs2)C[N+](C)(C)C1 (stereo not drawn)
inactive: [1] | [2] | [3] | [4]

CCN(CC)C(=O)[C@@H]1C=C2c3cccc4[nH]cc(c34)C[C@H]2N(C)C1
inactive: [1] | [2] | [3] | [4]

COP(=S)(OC)Oc1cc(Cl)c(Cl)cc1Cl
inactive: [1] | [2] | [3] | [4]

Oc1ccc(Cl)cc1
inactive: [1] | [2] | [3] | [4]

COP(=S)(OC)Oc1ccc(SC)c(C)c1
inactive: [1] | [2] | [3] | [4]

COc1ccc2c(c1OC)C(=O)O[C@H]2[C@@H]1c2cc3c(cc2CCN1C)OCO3
inactive: [1] | [2] | [3] | [4]

CN1C(=O)COc2c(C(=O)NC3CN4CCC3CC4)cc(Cl)cc21 (stereo not drawn)
inactive: [1] | [2] | [3] | [4]

CC(Cc1ccccc1)N(C)Cc1ccco1 (stereo not drawn)
inactive: [1] | [2] | [3] | [4]

CCC(C)(C)c1ccc(O)cc1
inactive: [1] | [2] | [3] | [4]

COC(=O)[C@@H](N)CCCN/C(N)=N/[N+](=O)[O-]
inactive: [1] | [2] | [3] | [4]

Clc1ccccc1N1CCNCC1
inactive: [1] | [2] | [3] | [4]

CCN(CC)CCc1c[nH]c2ccccc12
inactive: [1] | [2] | [3] | [4]

O=c1oc2ccccc2c(O)c1Cc1c(O)c2ccccc2oc1=O
inactive: [1] | [2] | [3] | [4]

CC(=O)C1CCOC1=O (stereo not drawn)
inactive: [1] | [2] | [3] | [4]

Nc1ccc([As](=O)(O)O)cc1
inactive: [1] | [2] | [3] | [4]

CC[N+]1(CC)CCC(OC(=O)C(O)(c2ccccc2)c2ccccc2)C1 (stereo not drawn)
inactive: [1] | [2] | [3] | [4]

O=C1OC(c2ccc(O)c(S(=O)(=O)O)c2)(c2ccc(O)c(S(=O)(=O)O)c2)c2c(Br)c(Br)c(Br)c(Br)c21
inactive: [1] | [2] | [3] | [4]

CCC(CC)(CNC(=O)CCCO)c1cccc(OC)c1
inactive: [1] | [2] | [3] | [4]

[N-]=[N+]=CC(=O)OC[C@H](N)C(=O)O
inactive: [1] | [2] | [3] | [4]

CCN[C@@H](C)Cc1cccc(C(F)(F)F)c1
inactive: [1] | [2] | [3] | [4]

O=c1[nH]c2ccccc2n1C1CCNCC1
inactive: [1] | [2] | [3] | [4]

COP(=S)(OC)SCN1C(=O)c2ccccc2C1=O
inactive: [1] | [2] | [3] | [4]

C=CCC1(C(C)CC)C(=O)NC(=O)NC1=O (stereo not drawn)
inactive: [1] | [2] | [3] | [4]

CCC1(c2ccccc2)C(=O)N(COC)C(=O)N(COC)C1=O
inactive: [1] | [2] | [3] | [4]

CCCCC/C=C\C/C=C\C/C=C\C/C=C\CCCC(=O)NCC(=O)O
inactive: [1] | [2] | [3] | [4]

COc1cc(OC)c(OC)cc1C=O
inactive: [1] | [2] | [3] | [4]

CC(C)(C)NCC(O)c1cc(Cl)c(N)c(C(F)(F)F)c1 (stereo not drawn)
inactive: [1] | [2] | [3] | [4]

CCc1cc2c(s1)-n1c(C)nnc1CN=C2c1ccccc1Cl
inactive: [1] | [2] | [3] | [4]

Cc1ncsc1CCCl
inactive: [1] | [2] | [3] | [4]

CC1(C)C(C=C(Cl)Cl)C1C(=O)OC(C#N)c1cccc(Oc2ccccc2)c1 (stereo not drawn)
inactive: [1] | [2] | [3] | [4] | [5]

C#C[C@]1(O)CC[C@H]2[C@@H]3CCC4=CC(=O)CC[C@]4(C)[C@H]3CC[C@@]21C
inactive: [1] | [2] | [3] | [4] | [5]

C[C@H](N)C(=O)c1ccccc1
inactive: [1] | [2] | [3] | [4] | [5]

O=C(O)c1ccc(=O)[nH]c1
inactive: [1] | [2] | [3] | [4]

C[C@@H]1CC2=CC(=O)CC[C@@H]2[C@H]2CC[C@@]3(C)[C@@H](CC[C@]3(C)O)[C@@H]21
inactive: [1] | [2] | [3] | [4] | [5]

COc1ccc2c3c1O[C@H]1[C@H](O)CC[C@H]4[C@@H](C2)N(C)CC[C@@]341
inactive: [1] | [2] | [3] | [4] | [5]

C[C@H]1[C@@H]2Cc3ccc(O)cc3[C@@]1(C)CCN2C
inactive: [1] | [2] | [3] | [4] | [5]

NC(=O)CS(=O)C(c1ccccc1)c1ccccc1 (stereo not drawn)
inactive: [1] | [2] | [3] | [4] | [5]

CC(C)c1cccc(C(C)C)c1O
inactive: [1] | [2] | [3] | [4] | [5]

Nc1nc(N)nc(NC2CC2)n1
inactive: [1] | [2] | [3] | [4] | [5]

COC(=O)C(Cl)C(=O)OC
inactive: [1] | [2] | [3] | [4] | [5]

CCC1(c2ccc(N)cc2)CCC(=O)NC1=O (stereo not drawn)
inactive: [1] | [2] | [3] | [4] | [5]

CC(C)(N)Cc1ccccc1Cl
inactive: [1] | [2] | [3] | [4] | [5]

CCCCCCCCCC(=O)O[C@H]1CC[C@H]2[C@@H]3CCC4=CC(=O)CC[C@@H]4[C@H]3CC[C@]12C
inactive: [1] | [2] | [3] | [4] | [5]

C[C@]12CC[C@@H]3c4ccc(OC(=O)N(CCCl)CCCl)cc4CC[C@H]3[C@@H]1CC[C@@H]2OP(=O)(O)O
inactive: [1] | [2] | [3] | [4] | [5]

CN1C(=O)NC(=O)C(C)(C2=CCCCC2)C1=O (stereo not drawn)
inactive: [1] | [2] | [3] | [4] | [5]

c1ccc2c(c1)sc1ccccc12
inactive: [1] | [2] | [3] | [4] | [5]

CCC(C)C(C)(COC(N)=O)COC(N)=O (stereo not drawn)
inactive: [1] | [2] | [3] | [4] | [5]

CN(C)CCc1c[nH]c2cccc(OP(=O)(O)O)c12
inactive: [1] | [2] | [3] | [4] | [5]

CN1CC[C@]23c4c5ccc(O)c4O[C@H]2[C@@H](O)CC[C@H]3[C@H]1C5
inactive: [1] | [2] | [3] | [4] | [5]

CC(C)(C)NCC(O)c1ccccc1Cl (stereo not drawn)
inactive: [1] | [2] | [3] | [4] | [5]

Clc1cccc(SC2CCNCC2)n1
inactive: [1] | [2] | [3] | [4] | [5]

O=C1CN=C(c2ccccc2)c2cc([N+](=O)[O-])ccc2N1
inactive: [1] | [2] | [3] | [4] | [5]

c1ccc(CN2CCNCC2)cc1
inactive: [1] | [2] | [3] | [4] | [5]

CC(C)=CC1C(C(=O)OCN2C(=O)C3=C(CCCC3)C2=O)C1(C)C (stereo not drawn)
inactive: [1] | [2] | [3] | [4] | [5]

NNc1ccccc1
inactive: [1] | [2] | [3] | [4] | [5]

c1ccc(N2CCNCC2)cc1
inactive: [1] | [2] | [3] | [4] | [5]

C[C@]12CC[C@@H]3c4ccc(OC(=O)N(CCCl)CCCl)cc4CC[C@H]3[C@@H]1CC[C@@H]2O
inactive: [1] | [2] | [3] | [4] | [5]

C#CC(O)(C=CCl)CC (stereo not drawn)
inactive: [1] | [2] | [3] | [4] | [5]

O=C(CCCN1CCC2(CC1)C(=O)NCN2c1ccccc1)c1ccc(F)cc1
inactive: [1] | [2] | [3] | [4] | [5]

C=CCN1C[C@H](C)N([C@H](c2ccc(C(=O)N(CC)CC)cc2)c2cccc(OC)c2)C[C@H]1C
inactive: [1] | [2] | [3] | [4] | [5]

CCN[C@@H](C)Cc1ccccc1
inactive: [1] | [2] | [3] | [4]

C[C@]12CC[C@H]3[C@@H](CCC4=CC(=O)CC[C@@H]43)[C@@H]1CC[C@@H]2OC(=O)CCC1CCCCC1
inactive: [1] | [2] | [3] | [4] | [5]

C[N+]1(CCF)[C@@H]2CC[C@H]1CC(OC(=O)C(O)(c1ccccc1)c1ccccc1)C2 (stereo partly drawn)
inactive: [1] | [2] | [3] | [4] | [5]

C[C@]12CC[C@H]3[C@@H](CCC4=CC(=O)CC[C@@H]43)[C@@H]1CC[C@@H]2OC(=O)CCc1ccco1
inactive: [1] | [2] | [3] | [4] | [5]

C[C@]12Cc3cn[nH]c3C[C@@H]1CC[C@@H]1[C@@H]2CC[C@@]2(C)[C@H]1CC[C@]2(C)O
inactive: [1] | [2] | [3] | [4]

CC(C(=O)c1ccccc1)N(C)C (stereo not drawn)
inactive: [1] | [2] | [3] | [4] | [5]

CC(Cc1ccccc1)NCCn1cnc2c1c(=O)n(C)c(=O)n2C (stereo not drawn)
inactive: [1] | [2] | [3] | [4] | [5]

CC(C)c1c(CN(C)C(C)Cc2ccccc2)n(C)n(-c2ccccc2)c1=O (stereo not drawn)
inactive: [1] | [2] | [3] | [4] | [5]
